Article PMC5700166

biological target: T1, GST-Aq-NF-kB (Amphimedon queenslandica, UniProt A9Y5G7 2-389); assay: protein-binding microarray (PBM); PBM: ~300 nM protein, 6 mM HEPES pH 7.8, 80 mM KCl, 0.5 mM EDTA, 0.5 mM EGTA, 6% glycerol, 35 ng/ul poly-dIdC, 1% milk, 1 h, room temperature; Ap Aiptasia and Nv Nematostella (sea anemones) / Co Capsaspora / Aq Amphimedon (sponge) / Dm Drosophila / Hu human; RHD is the Rel homology domain; high values mean tight binding; settings: dsDNA, one strand shown
T1 sequence: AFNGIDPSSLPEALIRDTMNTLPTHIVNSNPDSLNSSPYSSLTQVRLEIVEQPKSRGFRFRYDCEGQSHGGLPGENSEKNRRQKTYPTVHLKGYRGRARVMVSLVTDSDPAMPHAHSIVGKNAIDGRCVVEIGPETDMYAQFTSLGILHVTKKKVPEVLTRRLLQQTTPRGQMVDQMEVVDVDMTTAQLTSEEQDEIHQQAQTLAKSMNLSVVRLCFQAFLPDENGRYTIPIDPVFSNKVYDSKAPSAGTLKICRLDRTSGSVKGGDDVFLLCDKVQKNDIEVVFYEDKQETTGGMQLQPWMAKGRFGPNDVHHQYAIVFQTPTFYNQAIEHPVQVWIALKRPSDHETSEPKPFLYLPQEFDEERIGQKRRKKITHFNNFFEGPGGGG

Row | Sequence | binding signal [z-score]
1 | CCGATTAACATCAAGAAACCCCCTGATGTTAATCGGGTCTTGATTCGCTTGACGCTGCTG | 7.67
2 | CCGATTAACATCAAGGGGGAAAATGATGTTAATCGGGTCTTGATTCGCTTGACGCTGCTG | 6.14
3 | CCGATTAACATCAAGGTATTCCCTGATGTTAATCGGGTCTTGATTCGCTTGACGCTGCTG | 5.39
4 | CCGATTAACATCAGGGAAACCCCTGATGTTAATCGGGTCTTGATTCGCTTGACGCTGCTG | 10
5 | CCGATTAACATCAGCCCGGGAAATGATGTTAATCGGGTCTTGATTCGCTTGACGCTGCTG | 2.09
6 | CCGATTAACATCAAACTACCCCCTGATGTTAATCGGGTCTTGATTCGCTTGACGCTGCTG | 4.3
7 | CCGATTAACATCAAGGGGGTTTATGATGTTAATCGGGTCTTGATTCGCTTGACGCTGCTG | 6.24
8 | CCGATTAACATCAAAAATCCCCGTGATGTTAATCGGGTCTTGATTCGCTTGACGCTGCTG | 8.1
9 | CCGATTAACATCAGAAATATCCCTGATGTTAATCGGGTCTTGATTCGCTTGACGCTGCTG | 4.26
10 | CCGATTAACATCAACGGATTCCCTGATGTTAATCGGGTCTTGATTCGCTTGACGCTGCTG | 2.97
11 | CCGATTAACATCAGGGGGAATTATGATGTTAATCGGGTCTTGATTCGCTTGACGCTGCTG | 7
12 | CCGATTAACATCAGGGGAACTTATGATGTTAATCGGGTCTTGATTCGCTTGACGCTGCTG | 6.48
13 | CCGATTAACATCAGGCATCCCCATGATGTTAATCGGGTCTTGATTCGCTTGACGCTGCTG | 2.63
14 | CCGATTAACATCAGATATTCCCATGATGTTAATCGGGTCTTGATTCGCTTGACGCTGCTG | 2.67
15 | CCGATTAACATCAAACACCCCCTTGATGTTAATCGGGTCTTGATTCGCTTGACGCTGCTG | 6.03
16 | CCGATTAACATCAGGGAATTTTATGATGTTAATCGGGTCTTGATTCGCTTGACGCTGCTG | 8.16
17 | CCGATTAACATCAAAAAATCCCCTGATGTTAATCGGGTCTTGATTCGCTTGACGCTGCTG | 9.56
18 | CCGATTAACATCAGGACTCCCCATGATGTTAATCGGGTCTTGATTCGCTTGACGCTGCTG | 4.12
19 | CCGATTAACATCAAAATTCCCGCTGATGTTAATCGGGTCTTGATTCGCTTGACGCTGCTG | 5.51
20 | CCGATTAACATCAATTTCCCACCTGATGTTAATCGGGTCTTGATTCGCTTGACGCTGCTG | 2.26

Row | Sequence | binding signal [z-score]
21 | CCGATTAACATCAAAATTCCCACTGATGTTAATCGGGTCTTGATTCGCTTGACGCTGCTG | 4.54
22 | CCGATTAACATCACTGAAATCCCTGATGTTAATCGGGTCTTGATTCGCTTGACGCTGCTG | 2.54
23 | CCGATTAACATCACAGTTTCCCCTGATGTTAATCGGGTCTTGATTCGCTTGACGCTGCTG | 4.9
24 | CCGATTAACATCAGGGGAATGTATGATGTTAATCGGGTCTTGATTCGCTTGACGCTGCTG | 5.58
25 | CCGATTAACATCAGGGGGATCCATGATGTTAATCGGGTCTTGATTCGCTTGACGCTGCTG | 5.46
26 | CCGATTAACATCAAGGGAATGCCTGATGTTAATCGGGTCTTGATTCGCTTGACGCTGCTG | 4.2
27 | CCGATTAACATCACAAATTCCCCTGATGTTAATCGGGTCTTGATTCGCTTGACGCTGCTG | 8.11
28 | CCGATTAACATCAGGGTAAGTACTGATGTTAATCGGGTCTTGATTCGCTTGACGCTGCTG | 5.82
29 | CCGATTAACATCACAAACTCCCCTGATGTTAATCGGGTCTTGATTCGCTTGACGCTGCTG | 5.35
30 | CCGATTAACATCACCGTTTCCCCTGATGTTAATCGGGTCTTGATTCGCTTGACGCTGCTG | 4.66
31 | CCGATTAACATCAGGGGGTCCACTGATGTTAATCGGGTCTTGATTCGCTTGACGCTGCTG | 4.83
32 | CCGATTAACATCAGGGGTTTCTATGATGTTAATCGGGTCTTGATTCGCTTGACGCTGCTG | 4.5
33 | CCGATTAACATCAGGGGAAAACCTGATGTTAATCGGGTCTTGATTCGCTTGACGCTGCTG | 9.77
34 | CCGATTAACATCAGGGAAGTACCTGATGTTAATCGGGTCTTGATTCGCTTGACGCTGCTG | 7.45
35 | CCGATTAACATCAGATAATTCCCTGATGTTAATCGGGTCTTGATTCGCTTGACGCTGCTG | 7.02
36 | CCGATTAACATCAGGATTTCCCCTGATGTTAATCGGGTCTTGATTCGCTTGACGCTGCTG | 9.68
37 | CCGATTAACATCACAAAAACCCCTGATGTTAATCGGGTCTTGATTCGCTTGACGCTGCTG | 6.48
38 | CCGATTAACATCAGGGGAGTTTATGATGTTAATCGGGTCTTGATTCGCTTGACGCTGCTG | 6.08
39 | CCGATTAACATCAGGGGCCCCCCTGATGTTAATCGGGTCTTGATTCGCTTGACGCTGCTG | 7.54

biological target: GST-Hu-p50 (Homo sapiens, UniProt P19838 7-356); assay: as above; settings: dsDNA, one strand shown
Sequence (P19838 7-356): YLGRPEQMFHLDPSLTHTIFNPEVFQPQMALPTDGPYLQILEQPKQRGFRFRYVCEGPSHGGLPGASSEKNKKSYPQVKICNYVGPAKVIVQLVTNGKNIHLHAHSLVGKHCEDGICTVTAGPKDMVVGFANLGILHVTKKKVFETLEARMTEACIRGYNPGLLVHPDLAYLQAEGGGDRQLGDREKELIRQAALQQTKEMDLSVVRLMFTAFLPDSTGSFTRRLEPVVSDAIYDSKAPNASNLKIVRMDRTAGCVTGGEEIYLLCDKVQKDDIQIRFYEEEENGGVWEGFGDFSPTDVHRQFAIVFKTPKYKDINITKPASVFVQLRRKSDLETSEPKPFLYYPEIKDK

Row | Sequence | binding signal [z-score]
40 | CCGATTAACATCAAGAAACCCCCTGATGTTAATCGGGTCTTGATTCGCTTGACGCTGCTG | 7.53
41 | CCGATTAACATCAAGGGGGAAAATGATGTTAATCGGGTCTTGATTCGCTTGACGCTGCTG | 7.34
42 | CCGATTAACATCAAGGTATTCCCTGATGTTAATCGGGTCTTGATTCGCTTGACGCTGCTG | 2.26
43 | CCGATTAACATCAGGGAAACCCCTGATGTTAATCGGGTCTTGATTCGCTTGACGCTGCTG | 6.82
44 | CCGATTAACATCAGCCCGGGAAATGATGTTAATCGGGTCTTGATTCGCTTGACGCTGCTG | 1.28
45 | CCGATTAACATCAAACTACCCCCTGATGTTAATCGGGTCTTGATTCGCTTGACGCTGCTG | 4.12
46 | CCGATTAACATCAAGGGGGTTTATGATGTTAATCGGGTCTTGATTCGCTTGACGCTGCTG | 7.21
47 | CCGATTAACATCAAAAATCCCCGTGATGTTAATCGGGTCTTGATTCGCTTGACGCTGCTG | 7.67
48 | CCGATTAACATCAGAAATATCCCTGATGTTAATCGGGTCTTGATTCGCTTGACGCTGCTG | 3.17
49 | CCGATTAACATCAACGGATTCCCTGATGTTAATCGGGTCTTGATTCGCTTGACGCTGCTG | 1.77
50 | CCGATTAACATCAGGGGGAATTATGATGTTAATCGGGTCTTGATTCGCTTGACGCTGCTG | 7.24
51 | CCGATTAACATCAGGGGAACTTATGATGTTAATCGGGTCTTGATTCGCTTGACGCTGCTG | 5.95
52 | CCGATTAACATCAGGCATCCCCATGATGTTAATCGGGTCTTGATTCGCTTGACGCTGCTG | 2.9
53 | CCGATTAACATCAGATATTCCCATGATGTTAATCGGGTCTTGATTCGCTTGACGCTGCTG | 1.97
54 | CCGATTAACATCAAACACCCCCTTGATGTTAATCGGGTCTTGATTCGCTTGACGCTGCTG | 5.5
55 | CCGATTAACATCAGGGAATTTTATGATGTTAATCGGGTCTTGATTCGCTTGACGCTGCTG | 6.55
56 | CCGATTAACATCAAAAAATCCCCTGATGTTAATCGGGTCTTGATTCGCTTGACGCTGCTG | 8.06
57 | CCGATTAACATCAGGACTCCCCATGATGTTAATCGGGTCTTGATTCGCTTGACGCTGCTG | 2.97
58 | CCGATTAACATCAAAATTCCCGCTGATGTTAATCGGGTCTTGATTCGCTTGACGCTGCTG | 4.41
59 | CCGATTAACATCAATTTCCCACCTGATGTTAATCGGGTCTTGATTCGCTTGACGCTGCTG | 2.74

Row | Sequence | binding signal [z-score]
60 | CCGATTAACATCAAAATTCCCACTGATGTTAATCGGGTCTTGATTCGCTTGACGCTGCTG | 4.27
61 | CCGATTAACATCACTGAAATCCCTGATGTTAATCGGGTCTTGATTCGCTTGACGCTGCTG | 1.71
62 | CCGATTAACATCACAGTTTCCCCTGATGTTAATCGGGTCTTGATTCGCTTGACGCTGCTG | 5.61
63 | CCGATTAACATCAGGGGAATGTATGATGTTAATCGGGTCTTGATTCGCTTGACGCTGCTG | 5.69
64 | CCGATTAACATCAGGGGGATCCATGATGTTAATCGGGTCTTGATTCGCTTGACGCTGCTG | 5.74
65 | CCGATTAACATCAAGGGAATGCCTGATGTTAATCGGGTCTTGATTCGCTTGACGCTGCTG | 1.87
66 | CCGATTAACATCACAAATTCCCCTGATGTTAATCGGGTCTTGATTCGCTTGACGCTGCTG | 7.34
67 | CCGATTAACATCAGGGTAAGTACTGATGTTAATCGGGTCTTGATTCGCTTGACGCTGCTG | 2.3
68 | CCGATTAACATCACAAACTCCCCTGATGTTAATCGGGTCTTGATTCGCTTGACGCTGCTG | 5.66
69 | CCGATTAACATCACCGTTTCCCCTGATGTTAATCGGGTCTTGATTCGCTTGACGCTGCTG | 5.1
70 | CCGATTAACATCAGGGGGTCCACTGATGTTAATCGGGTCTTGATTCGCTTGACGCTGCTG | 3.28
71 | CCGATTAACATCAGGGGTTTCTATGATGTTAATCGGGTCTTGATTCGCTTGACGCTGCTG | 5.3
72 | CCGATTAACATCAGGGGAAAACCTGATGTTAATCGGGTCTTGATTCGCTTGACGCTGCTG | 6.91
73 | CCGATTAACATCAGGGAAGTACCTGATGTTAATCGGGTCTTGATTCGCTTGACGCTGCTG | 5.92
74 | CCGATTAACATCAGATAATTCCCTGATGTTAATCGGGTCTTGATTCGCTTGACGCTGCTG | 4.73
75 | CCGATTAACATCAGGATTTCCCCTGATGTTAATCGGGTCTTGATTCGCTTGACGCTGCTG | 7.53
76 | CCGATTAACATCACAAAAACCCCTGATGTTAATCGGGTCTTGATTCGCTTGACGCTGCTG | 6.99
77 | CCGATTAACATCAGGGGAGTTTATGATGTTAATCGGGTCTTGATTCGCTTGACGCTGCTG | 5.95
78 | CCGATTAACATCAGGGGCCCCCCTGATGTTAATCGGGTCTTGATTCGCTTGACGCTGCTG | 4.57
